Several values for one entry are separate records, joined by “and”; a condition that tells them apart may be missing. Identical values can stand only once. Results filed as inconclusive are left out. Where a call stands in place of a potency, no number is given. Values without a mark were called inactive. Activity calls are given as the source filed them. Unless noted, calls come from the whole dose curve; as a rule, active = well fitted curve in the direction sought with a large enough effect; inconclusive = small, poorly fitted or top-dose-only effect, or another doubt; inactive = no such curve, though single readings can be large; an effect the other way counts as inactive or inconclusive.
What was measured:
[1] = qHTS to identify inhibitors of the type 1 interferon - major histocompatibility complex class I in skeletal muscle: primary screen against the NCATS Mechanism Interrogation Plate v5.0 (MIPE) Libary (AID 1347411); conditions: iHSKM cells + IFN-b, HiBiT-tagged MHC-I luminescence, 24 h; series mostly up to 45.8 µM; note: nearly all actives have a fitted effect of over 65% in size; note: potency is the fitted concentration of half-maximal effect
Procedure, shortened: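 Seed engineered human myoblasts (HLA-B HiBit) in medium without dexamethasone containing 4 ng/ml IFN-beta; after 1 hr add compound titrations (top 46 uM final). Incubate 24 hrs at 37 C, lyse 10 min with HiBiT reagent, read luminescence.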

[2] = biological target: Protein phosphatase 1D (Homo sapiens) (UniProt O15297); assay: RapidFire Mass Spectrometry qHTS Assay for Modulators of WT P53-Induced Phosphatase 1 (WIP1) (AID 1347424); conditions: WIP1 dephosphorylation of phosphopeptide, RapidFire MS; series mostly up to 63 µM;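 note: amount of dephosphorylated VEPPL-S-QETFS peptide product formed by WIP1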
Procedure, shortened: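 RapidFire mass spectrometry measured dephosphorylated peptide after 5 min room-temperature reaction of 2 uM VEPPL-pS-QETFS with 10 nM WIP1 (50 mM Tris-HCl pH 7.5, 30 mM MgCl2, 0.1 mM EGTA, BSA), following 1 hr compound preincubation; 1 uM isotope-labelled product standard.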

[3] = biological target: Protein phosphatase 1D (Homo sapiens) (UniProt O15297); assay: Rhodamine-PBP qHTS Assay for Modulators of WT P53-Induced Phosphatase 1 (WIP1) (AID 1347425); conditions: recombinant WIP1, Rhodamine-PBP phosphate fluorescence, real-time; series mostly up to 57.5 µM
Procedure, shortened: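 5 nM WIP1 + 10 uM Rh-PBP, 50 mM Tris pH 7.5, 30 mM MgCl2, 1 mM TCEP, 0.1 mM EGTA, BSA; cpds pinned, 1 hr RT; + 10 uM phosphopeptide; fluorescence 1-min reads x 11 min; delta = f1 - f0.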

[4] = biological target: Calcium and integrin-binding protein 1 (Homo sapiens) (UniProt Q99828); assay: Primary qHTS for Identification of Calcium Integrin Binding Protein 1 (CIB1) Competitor (AID 1508620); conditions: CIB1-GST / FITC-alphaIIb peptide fluorescence polarization; series mostly up to 57.7 µM;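 note: GST tagged CIB1 binding a fluorescein labelled alphaIIb integrin peptide tracer; top concentration of the series differs between compounds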
Procedure, shortened: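 CIB1-GST (1 uM final) and compound incubated 15 min at room temperature before adding FITC-alphaIIb peptide tracer (100 nM final). Competition for binding read by fluorescence polarization (ex 480, em 540) after another 15 min at room temperature.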

[5] = Primary qHTS for small molecule stabilizers of the endoplasmic reticulum resident proteome: Secreted ER Calcium Modulated Protein (SERCaMP) assay (AID 1508630); conditions: SH-SY5Y GLuc-SERCaMP (Gaussia luciferase released on ER calcium loss) secretion, thapsigargin, luminescence; series mostly up to 38.4 µM
Procedure, shortened: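 The SH-SY5Y reporter protocol was run at 3 concentrations up to 38.3 uM (primary) or 11 concentrations (follow-up): 16 h compound, 100 nM thapsigargin for 4 h, then extracellular luciferase luminescence.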

[6] = A High-Content qHTS Against Drug Library for the Identification of Small Molecules that Inhibit DYT1 Early Onset Primary Dystonia-Associated Cell Pathology (AID 1645839; calls by dose curve; note: potency is the fitted concentration of half-maximal effect); conditions: HEK293 Flp-In EGFP-delE TorsinA, punctate imaging, 48 h; series mostly up to 46.1 µM
Procedure, shortened: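 High-content imaging quantified EGFP-TorsinA mislocalization in HEK293-derived cells inducibly expressing DYT1 mutant torsinA, after 48 h exposure to compound given together with tetracycline induction. Cell count served as a toxicity channel alongside %pathology.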

[7] = biological target: Cytochrome P450 2D6 (Homo sapiens) (UniProt P10635); assay: Cytochrome P450 family 2 subfamily D member 6 (CYP2D6) small molecule antagonists: luciferase biochemical (cell-free) qHTS assay (AID 1645840; active = well fitted curve in the direction sought with a large enough effect in the repeat runs; an effect the other way counts as inactive or inconclusive; note: nearly all actives have a fitted effect of over 55% in size; note: potency is the fitted concentration of half-maximal effect); conditions: P450-Glo CYP2D6 enzyme, luciferin luminescence, 1 h; series mostly up to 57.4 µM
Procedure, shortened: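 P450-Glo CYP2D6 system: proluciferin substrate converted by enzyme to luciferin, read by luminescence proportional to activity. Enzyme-substrate mix with compound 10 min at room temperature, then NADPH regeneration 1 h before detection reagent.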

[8] = biological target: Cytochrome P450 2C9 (Homo sapiens) (UniProt P11712); assay: Cytochrome P450 family 2 subfamily C member 9 (CYP2C9) small molecule antagonists: luciferase biochemical (cell-free) qHTS assay (AID 1645842; active = well fitted curve in the direction sought with a large enough effect in the repeat runs; an effect the other way counts as inactive or inconclusive; note: nearly all actives have a fitted effect of over 55% in size; note: potency is the fitted concentration of half-maximal effect); conditions: P450-Glo CYP2C9 enzyme assay, luciferin luminescence; series mostly up to 57.4 µM
Procedure, shortened: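 P450-Glo CYP2C9 system: proluciferin substrate with enzyme in mix containing 0.4% BSA, 10 min at room temperature, then NADPH regeneration solution added and incubated 1 h at 37C. Detection reagent stopped reaction; luminescence read after 20 min as RLU.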

[9] = Primary qHTS for inhibitors of La Crosse Virus (LACV) - induced cell death in SH-SY5Y cells (AID 1508616); conditions: SH-SY5Y LACV cytopathicity rescue, ATP luminescence, 6 d; series mostly up to 4.29 µM;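 note: top concentration of the series differs between compounds; higher means more rescue of cells from virus-induced death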
Procedure, shortened: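 SH-SY5Y, 6000 cells/well; cpd via pin tool in DMSO; LACV 0.01 MOI; 6 d 37C 5% CO2; ATPLite, 5 min RT; luminescence normalized to ±virus DMSO controls.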

[10] = biological target: N-terminal Xaa-Pro-Lys N-methyltransferase 1 (Homo sapiens) (UniProt Q9BV86); assay: Confirmatory qHTS for Inhibitors of N-terminal methyltransferase 1 (NTMT1): MTaseGlo Assay (AID 1645874); conditions: NTMT1 enzyme, MTase-Glo SAH luminescence; series mostly up to 51.5 µM;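 note: luminescence from SAH made as NTMT1 methylates SPKRIA peptide using SAM; nearly all actives have a fitted effect of over 65% in size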
Procedure, shortened: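 Enzyme mix (125 nM NTMT1, 100 uM SAM) + compound, 15 min RT; + 1 uM SPKRIA, 30 min RT, dark; MTase-Glo reagent 30 min, detection solution 30 min; luminescence. % inhibition vs no-enzyme/DMSO controls, 4-parameter Hill fit.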

[11] = biological target: Cytochrome P450 3A4 (Homo sapiens) (UniProt P08684); assay: Cytochrome P450 family 3 subfamily A member 4 (CYP3A4) small molecule antagonists: luciferase qHTS assay (AID 1645841; active = well fitted curve in the direction sought with a large enough effect in the repeat runs; an effect the other way counts as inactive or inconclusive; note: nearly all actives have a fitted effect of over 45% in size); conditions: P450-Glo CYP3A4 enzyme assay, luciferin luminescence; series mostly up to 57.4 µM
Procedure, shortened: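 Luminescent CYP3A4 activity readout: compounds plus enzyme-substrate mix 10 min at room temperature, reaction started with NADPH regenerating system for 1 h, stopped with detection reagent, read after 20 min. Ketoconazole served as control.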

[12] = Counterscreen qHTS for small molecule stabilizers of the endoplasmic reticulum resident proteome: GLuc-NoTag assay (AID 1508627); conditions: Gaussia luciferase NoTag secretion counterscreen, luminescence, thapsigargin 100 nM for final 4 h; series mostly up to 76.4 µM
Procedure, shortened: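 Counterscreen line: SH-SY5Y-GLuc-NoTag cells, treated with compound 19 hr before a 4 hr, 100 nM thapsigargin calcium depletion. Secreted Gaussia luciferase in the medium was measured by luminescence after coelenterazine was added (0.07x final), with cells unlysed.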

[13] = Confirmatory qHTS for small molecule stabilizers of the endoplasmic reticulum resident proteome: Secreted ER Calcium Modulated Protein (SERCaMP) assay (AID 1508628); conditions: SERCaMP secreted luciferase ER calcium/proteostasis reporter; series mostly up to 76.3 µM; note: potency is the fitted concentration of half-maximal effect; nearly all actives have a fitted effect of over 40% in size
Procedure, shortened: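 Reporter secretion upon ER calcium depletion (100 nM thapsigargin, 4 h, 37C) is measured as medium luminescence with coelenterazine, after 16 h compound pretreatment of SH-SY5Y-GLuc-SERCaMP cells; primary at three concentrations up to 38.3 uM, follow-up at 11 (up to 76.6 uM).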

[14] = biological target: Calcium and integrin-binding protein 1 (Homo sapiens) (UniProt Q99828); assay: Confirmatory qHTS for Identification of Calcium Integrin Binding Protein 1 (CIB1) Competitor (AID 1508617); conditions: CIB1 binding competition assay, biochemical qHTS; series mostly up to 114 µM; note: nearly all actives have a fitted effect of over 65% in size
Procedure, shortened: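 Confirmatory qHTS measures displacement of a FITC-alphaIIb peptide (100 nM) from CIB1-GST (1 uM) by fluorescence polarization. Calcium-containing HEPES buffer, pH 7.4; two 15 min room-temperature incubations.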

Calcium and integrin-binding protein 1 (Homo sapiens), sequence (Q99828 whole entry, looked up): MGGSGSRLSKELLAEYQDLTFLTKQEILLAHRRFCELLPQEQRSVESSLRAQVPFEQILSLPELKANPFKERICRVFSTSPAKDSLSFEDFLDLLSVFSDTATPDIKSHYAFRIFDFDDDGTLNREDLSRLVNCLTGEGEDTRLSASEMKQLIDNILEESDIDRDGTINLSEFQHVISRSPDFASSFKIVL
Cytochrome P450 2C9 (Homo sapiens), sequence (P11712 whole entry, looked up): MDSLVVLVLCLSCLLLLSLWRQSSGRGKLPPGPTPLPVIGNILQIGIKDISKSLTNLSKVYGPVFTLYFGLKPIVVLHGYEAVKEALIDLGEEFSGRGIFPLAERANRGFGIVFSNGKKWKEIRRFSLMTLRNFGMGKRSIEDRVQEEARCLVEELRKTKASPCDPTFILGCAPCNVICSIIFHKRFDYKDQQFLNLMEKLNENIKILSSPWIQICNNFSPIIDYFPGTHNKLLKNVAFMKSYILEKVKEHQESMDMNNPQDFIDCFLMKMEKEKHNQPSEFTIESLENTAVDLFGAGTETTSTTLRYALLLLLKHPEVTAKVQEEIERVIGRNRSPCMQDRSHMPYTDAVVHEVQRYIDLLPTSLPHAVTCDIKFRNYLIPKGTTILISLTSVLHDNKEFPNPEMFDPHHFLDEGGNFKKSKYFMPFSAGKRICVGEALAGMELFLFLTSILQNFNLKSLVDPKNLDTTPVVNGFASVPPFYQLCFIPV
Cytochrome P450 2D6 (Homo sapiens), sequence (P10635 whole entry, looked up): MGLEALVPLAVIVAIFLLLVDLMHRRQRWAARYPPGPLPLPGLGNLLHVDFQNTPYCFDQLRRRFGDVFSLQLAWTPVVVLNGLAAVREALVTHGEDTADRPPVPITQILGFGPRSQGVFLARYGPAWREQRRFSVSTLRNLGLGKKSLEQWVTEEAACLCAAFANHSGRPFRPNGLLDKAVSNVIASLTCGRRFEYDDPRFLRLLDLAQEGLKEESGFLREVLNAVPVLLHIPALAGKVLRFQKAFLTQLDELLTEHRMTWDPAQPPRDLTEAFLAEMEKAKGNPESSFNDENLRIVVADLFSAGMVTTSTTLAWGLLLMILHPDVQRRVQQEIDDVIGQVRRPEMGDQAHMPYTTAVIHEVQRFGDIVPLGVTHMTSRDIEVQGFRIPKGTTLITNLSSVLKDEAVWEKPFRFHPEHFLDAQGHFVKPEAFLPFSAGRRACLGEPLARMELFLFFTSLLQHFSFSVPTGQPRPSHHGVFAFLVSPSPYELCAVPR
Protein phosphatase 1D (Homo sapiens), sequence (O15297 whole entry, looked up): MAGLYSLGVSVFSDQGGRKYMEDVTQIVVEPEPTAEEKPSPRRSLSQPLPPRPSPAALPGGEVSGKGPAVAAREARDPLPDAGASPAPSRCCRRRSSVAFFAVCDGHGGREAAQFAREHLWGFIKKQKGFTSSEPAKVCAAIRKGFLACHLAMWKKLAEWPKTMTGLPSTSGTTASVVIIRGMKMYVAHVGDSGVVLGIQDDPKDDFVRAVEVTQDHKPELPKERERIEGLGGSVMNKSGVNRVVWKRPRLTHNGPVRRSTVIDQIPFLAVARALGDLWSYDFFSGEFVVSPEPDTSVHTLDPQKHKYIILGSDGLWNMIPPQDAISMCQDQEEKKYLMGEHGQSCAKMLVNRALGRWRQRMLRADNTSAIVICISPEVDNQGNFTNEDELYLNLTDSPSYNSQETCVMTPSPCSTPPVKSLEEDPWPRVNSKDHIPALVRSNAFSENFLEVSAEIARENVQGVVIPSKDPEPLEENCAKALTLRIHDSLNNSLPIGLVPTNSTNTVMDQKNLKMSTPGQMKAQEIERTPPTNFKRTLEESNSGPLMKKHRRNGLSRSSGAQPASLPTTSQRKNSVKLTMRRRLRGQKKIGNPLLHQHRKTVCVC
Cytochrome P450 3A4 (Homo sapiens), sequence (P08684 whole entry, looked up): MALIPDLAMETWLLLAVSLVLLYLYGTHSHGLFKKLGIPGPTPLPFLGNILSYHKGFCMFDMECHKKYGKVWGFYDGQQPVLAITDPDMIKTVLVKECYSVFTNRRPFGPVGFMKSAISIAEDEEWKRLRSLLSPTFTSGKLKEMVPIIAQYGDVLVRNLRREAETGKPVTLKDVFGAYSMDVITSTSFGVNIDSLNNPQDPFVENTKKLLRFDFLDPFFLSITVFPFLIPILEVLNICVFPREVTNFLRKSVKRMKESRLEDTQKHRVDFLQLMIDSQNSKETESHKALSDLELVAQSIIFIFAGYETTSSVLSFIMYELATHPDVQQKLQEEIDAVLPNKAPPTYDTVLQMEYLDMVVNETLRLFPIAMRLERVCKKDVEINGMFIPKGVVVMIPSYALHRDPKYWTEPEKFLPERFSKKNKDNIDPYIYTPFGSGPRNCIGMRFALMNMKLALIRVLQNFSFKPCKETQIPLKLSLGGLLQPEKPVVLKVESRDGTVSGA
N-terminal Xaa-Pro-Lys N-methyltransferase 1 (Homo sapiens), sequence (Q9BV86 whole entry, looked up): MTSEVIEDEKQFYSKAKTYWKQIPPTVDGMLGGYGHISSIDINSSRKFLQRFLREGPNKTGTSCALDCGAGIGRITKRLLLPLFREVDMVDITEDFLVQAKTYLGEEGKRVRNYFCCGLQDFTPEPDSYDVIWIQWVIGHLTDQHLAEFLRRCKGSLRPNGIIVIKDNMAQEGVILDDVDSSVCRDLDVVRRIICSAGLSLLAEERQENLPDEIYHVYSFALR

| SMILES | Potency [1] | outcome [2] | outcome [3] | outcome [4] | Potency [5] | Potency [6] | Potency [7] | Potency [8] | Potency [9] | Potency [10] | outcome [11] | outcome [12] | Potency [13] | outcome [14] |
| --- | --- | --- | --- | --- | --- | --- | --- | --- | --- | --- | --- | --- | --- | --- |
| NS(=O)(=O)c1cc2c(cc1Cl)NC(C(Cl)Cl)NS2(=O)=O (stereo not drawn) | inactive | inactive | inactive | inactive | inactive | inactive | inactive | inactive | – | – | – | – | – | – |
| CC(C)C[C@H](NC(=O)[C@H](CCc1ccccc1)NC(=O)CN1CCOCC1)C(=O)N[C@@H](Cc1ccccc1)C(=O)N[C@@H](CC(C)C)C(=O)[C@@]1(C)CO1 | 0.0262 µM (active) | inactive | inactive | inactive | inactive | inactive | inactive | inactive | – | – | – | – | – | – |
| COc1cnc(NS(=O)(=O)c2ccc(N)cc2)nc1 | – | inactive | inactive | inactive | inactive | inactive | inactive | inactive | inactive | – | – | – | – | – |
| CCc1cc(C(N)=S)ccn1 | inactive | inactive | inactive | inactive | inactive | inactive | – | – | – | inactive | – | – | – | – |
| CC(=O)Oc1ccccc1C(=O)Nc1ncc([N+](=O)[O-])s1 | 23.4 µM (active) | – | – | inactive | inactive | – | 8.71 µM (active) | 2.75 µM (active) | inactive | – | – | – | – | – |
| COc1ncnc(NS(=O)(=O)c2ccc(N)cc2)c1OC | inactive | inactive | inactive | inactive | – | inactive | inactive | inactive | – | – | – | – | – | – |
| O=S(=O)(O)CCS | inactive | inactive | inactive | inactive | – | inactive | inactive | inactive | – | – | inactive | – | – | – |
| Cn1c(=O)c2c(ncn2CC(O)CO)n(C)c1=O (stereo not drawn) | inactive | inactive | inactive | inactive | – | inactive | inactive | inactive | – | – | – | – | – | – |
| Cc1nnc(C(=O)NC(C)(C)c2nc(C(=O)NCc3ccc(F)cc3)c(O)c(=O)n2C)o1 | inactive | inactive | inactive | inactive | inactive | inactive | inactive | inactive | – | – | – | – | – | – |
| CN1CCCC(n2nc(Cc3ccc(Cl)cc3)c3ccccc3c2=O)CC1 (stereo not drawn) | – | inactive | inactive | inactive | inactive | – | 0.617 µM (active) | inactive | inactive | – | – | inactive | 20 µM (active) | – |
| COc1ccccc1OCC(O)COC(N)=O (stereo not drawn) | – | inactive | inactive | inactive | inactive | inactive | inactive | inactive | inactive | – | – | – | – | – |
| CO[C@@]12[C@H](COC(N)=O)C3=C(C(=O)C(C)=C(N)C3=O)N1C[C@@H]1N[C@@H]12 | – | inactive | inactive | inactive | inactive | – | 12.3 µM (active) | inactive | inactive | – | – | – | – | inactive |
| CN(C)c1ccc(C(=C2C=CC(=[N+](C)C)C=C2)c2ccc(N(C)C)cc2)cc1 | 3.7 µM (active) | inactive | inactive | inactive | inactive | – | 3.09 µM (active) | – | – | – | – | – | – | – |
| CCCCc1oc2ccc(NS(C)(=O)=O)cc2c1C(=O)c1ccc(OCCCN(CCCC)CCCC)cc1 | – | inactive | inactive | inactive | inactive | 5.01 µM (active) | 2.75 µM (active) and 3.38 µM (active) | 12.3 µM (active) and 12 µM (active) | inactive | – | – | – | – | – |
| CNS(=O)(=O)Cc1ccc2[nH]cc(CCN(C)C)c2c1 | – | inactive | inactive | inactive | inactive | inactive | inactive | inactive | inactive | – | – | – | – | – |
| COc1ccc(-c2ccc3cc(C(=O)O)ccc3c2)cc1C12CC3CC(CC(C3)C1)C2 | inactive | – | inactive | inactive | inactive | – | inactive | inactive | inactive | – | – | – | – | – |
| O=NN(CCCl)C(=O)NC1CCCCC1 | inactive | – | inactive | inactive | inactive | inactive | inactive | inactive | inactive | – | inactive | – | – | – |
| COC(c1ccccc1)(c1ccccc1)[C@H](Oc1nc(C)cc(C)n1)C(=O)O | inactive | inactive | inactive | inactive | inactive | inactive | inactive | inactive | – | – | – | – | – | – |

From PubChem BioAssay (NCATS)
